From ChEMBL document CHEMBL3433997, “St. Jude Leishmania screening dataset” (2016)

Experiments:
Assay type in all cases: functional
[1] = biological target: Solute carrier family 2, facilitated glucose transporter member 1 (Homo sapiens) (UniProt P11166); assay: ST_JUDE_LEISH: Cytotoxicity at 2uM final concentration against transgenic Leishmania Mexicana promastigotes LmGLUT1 that are glucose transport deficient and complemented with the human glucose transporter GLUT1. Activity is measured by DNA content using SYBR green in vitro
[2] = biological target: Hexose transporter 1 (Plasmodium falciparum) (UniProt O97467); assay: ST_JUDE_LEISH: Cytotoxicity at 2uM final concentration against transgenic Leishmania Mexicana promastigotes LmPfHT that are glucose transport deficient and complemented with the Plasmodium falciparum hexose transporter. Activity is measured by DNA content using SYBR green in vitro
[3] = biological target: Glucose transporter (Leishmania mexicana) (UniProt O61059); assay: ST_JUDE_LEISH: Cytotoxicity at 2uM final concentration against transgenic Leishmania Mexicana promastigotes LmGT2 that are glucose transport deficient and complemented with the L. Mexicana glucose transporter 2. Activity is measured by DNA content using SYBR green in vitro

Solute carrier family 2, facilitated glucose transporter member 1 (Homo sapiens), sequence (P11166 whole entry): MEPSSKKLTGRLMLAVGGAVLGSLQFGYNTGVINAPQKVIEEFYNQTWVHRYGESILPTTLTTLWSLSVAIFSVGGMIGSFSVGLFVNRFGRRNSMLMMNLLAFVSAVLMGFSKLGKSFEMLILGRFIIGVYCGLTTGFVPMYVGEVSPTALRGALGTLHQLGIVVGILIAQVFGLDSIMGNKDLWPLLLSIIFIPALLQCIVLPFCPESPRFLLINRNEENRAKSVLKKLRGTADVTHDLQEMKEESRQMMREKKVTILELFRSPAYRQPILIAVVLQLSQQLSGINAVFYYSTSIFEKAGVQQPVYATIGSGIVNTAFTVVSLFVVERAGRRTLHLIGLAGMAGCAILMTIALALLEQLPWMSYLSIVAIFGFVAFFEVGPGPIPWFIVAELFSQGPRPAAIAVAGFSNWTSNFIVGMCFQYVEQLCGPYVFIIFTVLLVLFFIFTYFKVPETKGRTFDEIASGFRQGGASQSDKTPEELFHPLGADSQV

| Compound | inhibition [1] [%] | inhibition [2] [%] | inhibition [3] [%] |
| --- | --- | --- | --- |
| Cc1ccc(C(=O)NC2C(=O)NC2c2ccccc2)c(C)c1 (centres undefined) | 3.72 | 4.84 | 2.37 |
| O=C(NC1CCC1)C1CCN(C(c2ccccc2)c2cc(F)cc(F)c2)CC1 (centres undefined) | 6.73 | 7.32 | 6.61 |
| Cc1ccc2nc(C)cc(Nc3ccccc3O)c2c1 | -0.76 | -1.41 | -1.03 |
| Cc1ccc(Nc2nccc(NCC(O)c3cccc(F)c3)n2)cc1 (centres undefined) | 0.93 | 1.15 | -0.59 |
| O=C(/C=C/c1ccc(Cl)c(Cl)c1)N1CCC(CN2CCC(Cc3nc4ccccc4[nH]3)CC2)CC1 | 1.43 | 1.29 | 3.16 |
| Cn1c(N)c(C(=O)CSc2nnc(-c3cccs3)n2Cc2ccccc2)c(=O)n(C)c1=O | 10.1 | 8.98 | 8.86 |
| CN(CCc1ccccn1)c1cccc2c1nc(-c1cccnc1)n2CCNCc1ccccc1 | 14.8 | 13.4 | 11.3 |
| CC(Oc1ccc(C(=O)c2ccc(F)cc2)cc1)C(=O)N1CCc2ccccc21 (centres undefined) | -1.44 | -0.96 | 0.7 |
| C=CCc1cc(Cc2cnc(N)nc2N)cc(CCC)c1OC | 15.3 | 12.5 | 8.6 |
| O=C(Nc1cc(Cl)ccc1Cl)N[C@H]1CCN(CCCCCNC(=O)C2CC2c2ccc(Cl)c(Cl)c2)C1 (some centres undefined) | 1.43 | 1.2 | 4.46 |
| CN(C)CCOc1ccc(-c2cc(-c3ccnc(N)n3)c(-c3ccc(Cl)c(O)c3)o2)cc1 | 1.34 | 1.5 | 2.71 |
| O=C(/C=C/c1ccc(Cl)c(Cl)c1)NCCCCCCN1CCN(C(=O)Nc2ccc(OC(F)F)cc2)CC1 | 5.36 | 6.98 | 6.38 |
| CN(c1ccc(F)cc1)S(=O)(=O)c1ccc(Cl)c(C(=O)Nc2cccc(C#N)c2)c1 | 4.24 | 3.52 | 3.65 |
| O=C(c1cc2c(s1)-c1cccc(Cl)c1SC2)N1CCN(c2ccncc2)CC1 | 4.7 | 3.88 | 4.35 |
| CC(C)CNCc1ccc(-c2cccc(-c3nc4ccccc4[nH]3)c2)cc1 | 1.31 | 9.2 | 0.1 |
| CCCCc1ccc(-c2c(N)nc(N)nc2CC)cc1 | 11.5 | 9.06 | 8.51 |
| COc1cccc(C(=O)Nc2ccc(Oc3ccc(Cl)cc3)cc2)c1 | -1.17 | -0.22 | -1.01 |
| CC(CC(=O)NCC1(c2ccc(F)cc2Cl)CCOCC1)C(=O)c1ccc(Cl)cc1 (centres undefined) | 0.34 | 1.23 | 1.88 |
| O=C(Nc1ccc(Cl)cc1)N(CC1CC2CCC(C1)N2Cc1ccc(C(F)(F)F)cc1)c1ccc(N2CCOCC2)c(F)c1 (centres undefined) | 6.73 | 5.58 | 8.78 |
| O=[N+]([O-])c1ccc(Nc2nc(N/N=C/c3cc(Cl)cc(Cl)c3O)nc(Nc3ccccc3)n2)cc1 | 2.04 | 2.61 | 2.65 |
| O=C(NCCN1CCCC1)N1CCCN(c2ncnc3cc(-c4ccc(Cl)cc4)sc23)CC1 | 0.21 | 1.33 | 0.08 |
| CC(=O)Nc1ccc(S(=O)(=O)Nc2ccc(Nc3nc(C)cc(N4CCCCC4)n3)cc2)cc1 | 5.51 | 5.79 | 5.54 |
| C=CCOc1cccc2c1CCN(CCN1CCC(NC(=O)c3ccc(-c4ccc(Cl)cc4)cc3)CC1)C2 | 17.2 | 11.3 | 9.23 |
| CSc1nc2nc(C)c(Cc3cccc(C(F)(F)F)c3)c(C)n2n1 | 0.17 | 0 | -1.61 |
| O=C(/C=C/c1ccc(Cl)c(Cl)c1)NCCCCCN1CCCC(c2c[nH]c3ccccc23)C1 (centres undefined) | 5.68 | 5.33 | 5.49 |

| Compound | inhibition [1] [%] | inhibition [2] [%] | inhibition [3] [%] |
| --- | --- | --- | --- |
| O=C(O)CCCN1CCCC(=C(c2ccccc2)c2ccccc2)C1 | 3.04 | 3.64 | 4.81 |
| COC(=O)Cn1c2ccccc2c2c(N)c(C(=O)OC)c(C)nc21 | 0.93 | 0.97 | -0.45 |
| CN(Cc1ccccc1)C1CCCN(c2cc(NC(=O)c3ccc(F)cc3)ccn2)C1 (centres undefined) | -0.91 | -2.04 | 0.07 |
| CCCCNC(=O)c1[nH]c2c(NC(=O)COc3ccccc3)cccc2c1-c1cccc(NC(=O)C(N)CO)c1 (centres undefined) | 10.1 | 9.02 | 7.27 |
| CCC(=Cc1cccc([N+](=O)[O-])c1)C(=O)NCC1CCN(c2nc3cc(OC)c(OC)cc3c(=N)[nH]2)CC1 | 5.64 | 7.07 | 6.83 |
| N#Cc1cccc(C(=O)Nc2cccc(-c3ccc(CN4CCC(O)CC4)cc3)c2)c1 | 3.3 | -0.89 | 0.83 |
| CC(C)c1ccc(NC(=O)Nc2ccc(Cn3ncc(N4CCCNCC4)c(Cl)c3=O)cc2)cc1 | 1.52 | 1.29 | -0.56 |
| CCc1cn2c3c(cc(C(=O)N[C@@H](Cc4ccccc4)[C@H](O)CN[C@@H](C)CC)cc13)N(C)S(=O)(=O)CC2 | 0.43 | 2.23 | -0.58 |
| Cc1noc(C)c1-c1cccc(CNCc2cccc(-c3ccc(-c4nc5cccc(C)c5[nH]4)cc3)c2)c1 | 1.89 | 1.4 | 0.96 |
| COC(=O)c1c(C#N)c(OC)cc(O)c1CSC[C@H](Nc1nc(-c2ccc([N+](=O)[O-])cc2)cs1)C(=O)NCCN1CCCCC1 | -1.73 | 0.29 | -0.42 |
| O=C(Nc1ccc2c(c1)CCC2)N[C@H]1CCN(Cc2ccc(OCCCN3CCCCC3)cc2)C1 | 1.25 | 2.37 | 2.47 |
| CN1CCN(Cc2ccc(-c3ccc4c(Nc5cc(O)c(F)cc5Cl)ccnc4c3)o2)CC1 | 4.84 | 2.61 | 2.56 |
| N=C(NC1CC1)c1ccc2[nH]c(CCCCCc3nc4cc(C(=N)NC5CC5)ccc4[nH]3)nc2c1 | -1.14 | -0.68 | 1.61 |
| CCCCNc1c(CC)c(C)c(C#N)c2nc3ccccc3n12 | 29.1 | 51.4 | 21.8 |
| c1cc(CNC2Cc3ccc(-c4cccs4)cc3C2)cc(-n2ccnc2)c1 (centres undefined) | 3.39 | 0.43 | 1.86 |
| CN1CCC(NCc2cccc(-c3ccc(S(=O)(=O)NCCN4CCCC4)c(F)c3)c2)CC1 | -1.49 | -0.62 | -0.34 |
| O=c1cc(NCCCNCc2cccc(Oc3ccccc3)c2)[nH]c2ccccc12 | 4.28 | 2.68 | 3.25 |
| CC(=O)Nc1cccc(-c2cn(-c3ccc(OCc4cccc(F)c4)c(Cl)c3)c3ncncc23)c1 | 2.04 | 0.08 | -0.28 |
| Cc1ccc(C)c(NC(=O)Nc2ccc(Nc3nc(C)cc(N4CCOCC4)n3)cc2)c1 | 1.4 | 0.2 | -5.61 |
| O=C(CSc1nc2ccc([N+](=O)[O-])cc2s1)Nc1ccccc1-c1ccccc1 | -0.42 | -0.44 | -1.03 |
| COc1c(C2CCN(CCCCNC(=O)c3ccc(-c4ccc(C(F)(F)F)cc4)c(C(=O)OC(C)C)c3)CC2)ccc2c1CCCC2 | 1.36 | 1.79 | 0.91 |
| COc1ccc(Nc2nccc(N3CCC(NC(=O)c4cccc(C#N)c4)C3)n2)cc1 (centres undefined) | 2.52 | 4.34 | 3.91 |
| Cc1cc(C)c2nc(N3CCC(C(=O)NCCCN4CCC(N5CCCCC5)CC4)CC3)sc2c1 | 1.45 | 2.91 | 0.65 |
| O=C(Nc1ccccc1)c1c[nH]cn1 | 0.43 | 2.14 | -0.23 |
| Cc1cccc2nc(-c3ccc(-c4cccc(C(=O)NCCc5cn(C)cn5)c4)s3)[nH]c12 | 1.8 | 1.96 | 1 |

| Compound | inhibition [1] [%] | inhibition [2] [%] | inhibition [3] [%] |
| --- | --- | --- | --- |
| FC(F)(F)c1ccc(Nc2nnnc3ccccc23)cc1 | 7.74 | 7.45 | 6.1 |
| Cc1cc(OCCCNc2nc(NCCc3ccc(O)cc3)nc(N3CCNCC3)n2)c(Cl)c(C)c1Cl | 0.58 | 1.22 | 0.27 |
| Cc1ccccc1C1CCN(C2CCC(NC(=O)c3csc(-c4cccc(Cl)c4)n3)CC2)CC1 (centres undefined) | 9.21 | 12 | 8.46 |
| N=C(N)NN=Cc1c2ccccc2c(Cl)c2c(Cl)cccc12 | 24.6 | 26.2 | 10.2 |
| Cc1noc(C)c1-c1cccc(CNCc2ccc(-c3ccc(-c4nc5cc(F)ccc5[nH]4)s3)cc2)c1 | 11.2 | 10.3 | 10.2 |
| CC12CC3CC(C)(C1)CC(Nc1nc(N4CCOCC4)nc4ccccc14)(C3)C2 | 2.67 | 2.82 | -0.7 |
| CN(CCc1ccccn1)Cc1ccc(-c2ccc(-c3nc4ccccc4[nH]3)s2)cc1 | -0.34 | -1.13 | -2.7 |
| Nc1ncc(-c2cn[nH]c2)cc1-c1nc2cc(Cl)cnc2[nH]1 | 3.35 | 1.4 | 1.93 |
| OCCCCCCNc1nc(NCc2ccccc2-c2ccc(C(F)(F)F)cc2)nc(N2CCNCC2)n1 | 1.31 | -1.2 | 0.81 |
| Cc1cc(N(C)C2CCN(C)C2)nc(Nc2ccc(Cl)cc2)n1 (centres undefined) | 7.55 | 8.61 | 4.14 |
| O=C(Nc1ccc2c(c1)CN(Cc1ccc(N3CCCC3)o1)CCC2)c1cncs1 | 1.6 | 1.62 | -0.45 |
| Cc1cc(N(C)C)nc(Nc2ccc(NC(=O)CCc3ccccc3)cc2)n1 | 3.05 | 6.42 | 2.1 |
| CCC(C)c1ccc(O)c(NC(=O)c2cncc(Br)c2)c1 (centres undefined) | -0.89 | 0.04 | -2.07 |
| CC(C)(CN)c1nc(-c2ccc(Cl)c(O)c2)c(-c2ccnc(N)n2)[nH]1 | -0.87 | -0.81 | -1.58 |
| Cc1cnccc1/C=C/c1cccc(OCCCN2CCc3ccc(S(C)(=O)=O)cc3CC2)c1 | 2.21 | 2.58 | 2.19 |
| Cn1c(-c2ccccc2)cc2c3c(N)nc(N)nc3ccc21 | 105 | 104 | 98.2 |
| CCN(CCCN1CCCCC1)c1cc(C)nc(Nc2ccc(C)c(F)c2)n1 | 5.07 | 5.06 | 6.2 |
| CC(CN)OCn1cnc2c(N)ncnc21 (centres undefined) | 0.4 | 4.03 | 4.83 |
| CCOC(=O)C(NC(=O)Cc1ccccc1)C(C)C (centres undefined) | -2.58 | -2.35 | -3.14 |
| CC(=O)Nc1nc(C(=O)Nc2cccc(-c3ccc(-c4nc5cc(F)ccc5[nH]4)cc3)c2)cs1 | 2.38 | 1.38 | 4.22 |
| COc1cc(OCCCCCCON2C(=N)N=C(N)NC2(C)C)cc(OC)c1OC | 7.66 | 8.02 | 6.93 |
| CN(C)CCN(Cc1ccccc1)c1ccc([N+](=O)[O-])cc1C(F)(F)F | 7.95 | 7.06 | 8.1 |
| Cc1ccc(CNC(=O)[C@H](Cc2ccccc2)Nc2cc(C)nc(NCCc3ccc(F)cc3)n2)cc1 | 5.47 | 4.28 | 10.6 |
